Experimental data taken from PubChem BioAssay (EPA / NIEHS).
Some structures have more than one record in an assay (separate samples or runs), and their calls can disagree. The source made the active and inactive calls. How the source made its calls: active means hit-call score of the fitted dose curve at least 0.9, where 1 is the maximum; inactive means score below 0.9.

Tests used:
[1] = ATG_PPRE_CIS: Attagene CIS-FACTORIAL HepG2 Assay for human Peroxisome Proliferator-activated Response Element (PPRE) (AID 2282958); settings: HepG2 PPRE cis-element reporter, Attagene transcription factor profiling; actives raise or lower the signal
Method in brief: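 In this cell-based multiplex, a PPRE cis element drives a reporter sequence in transiently transfected HepG2 cells. Following 24 h treatment, labeled cDNA amplicons are sized and quantified by capillary electrophoresis, with DMSO defining baseline.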

[2] = ATG_RORE_CIS: Attagene CIS-FACTORIAL HepG2 Assay for human RAR-related Orphan Receptor Element (RORE) (AID 2282959); settings: HepG2 Attagene cis-factorial RORE reporter, mRNA; actives raise or lower the signal
Method in brief: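 Endogenous factor activity at a cis response element is read as reporter transcript levels in HepG2 cells, 24 h post-dose. Transcripts are quantified by RT-PCR with capillary electrophoresis, and data fitted in both directions against DMSO.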

[3] = ATG_Sox_CIS: Attagene CIS-FACTORIAL HepG2 Assay for human SRY-box transcription factor (SOX) (AID 2282960); settings: HepG2 Attagene cis-factorial SOX reporter, mRNA; actives raise or lower the signal
Method in brief: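 Measures mRNA induction of a SOX1-associated reporter in HepG2 after 24 h dosing. Fluorescently labelled RT-PCR fragments are separated by capillary electrophoresis, and gain or loss relative to DMSO control is fitted.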

[4] = biological target: Transcription factor Sp1 (Homo sapiens) (UniProt P08047); assay: ATG_Sp1_CIS: Attagene CIS-FACTORIAL HepG2 Assay for human Specificity Protein 1 (Sp1) (AID 2282961); settings: HepG2 Sp1 cis-reporter transcription, actives raise or lower the signal
Method in brief: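 Cells: HepG2, transiently transfected with cis-regulated multiplexed reporters. Exposure: 24 h. Detection: reporter transcripts amplified, fluorescently labeled, restriction-digested and sized by capillary electrophoresis. Analysis: bidirectional fit relative to DMSO.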

[5] = ATG_SREBP_CIS: Attagene CIS-FACTORIAL HepG2 Assay for human Sterol Regulatory Element Binding (SREBP) (AID 2282962); settings: HepG2 Attagene cis-factorial SREBP reporter, mRNA; actives raise or lower the signal
Method in brief: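 mRNA induction of transfected cis-promoter reporters in HepG2 cells, 24 h post-dose. Detection: RT-PCR with 6-FAM-labelled products, HpaI digest, capillary electrophoresis. DMSO served as negative control and baseline.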

[6] = ATG_TA_CIS: Attagene CIS-FACTORIAL HepG2 Assay for human TA Basal Promoter (AID 2282964); settings: HepG2 Attagene CIS-factorial TA basal promoter reporter; actives raise or lower the signal
Method in brief: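 Multiplexed mRNA reporter assay, HepG2, 24 h. Reporter cDNA amplified, 6-FAM primer-extended, HpaI-cut, CE-sized; DMSO = negative control and baseline.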

[7] = ATG_TAL_CIS: Attagene CIS-FACTORIAL HepG2 Assay for human TAL Basal Promoter (AID 2282966); settings: HepG2 Attagene cis-factorial TAL promoter reporter; actives raise or lower the signal;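 further: background control endpoint measuring basal TAL promoter reporter mRNA not a specific factor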
Method in brief: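 Steps: transfect HepG2 with multiple reporter transcription units; dose 24 h; isolate RNA, reverse-transcribe, PCR-amplify, label with 6-FAM, digest with HpaI; resolve by capillary electrophoresis. Bidirectional fitting against DMSO baseline.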

[8] = ATG_TGFb_CIS: Attagene CIS-FACTORIAL HepG2 Assay for human Transforming Growth Factor (TGF) (AID 2282967); settings: HepG2 Attagene CIS TGFb reporter, mRNA transcription; actives raise or lower the signal
Method in brief: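 Transcript-level reporter readout: HepG2 transfectants, 24 h exposure, RNA to cDNA, reporter-specific PCR, fluorescent primer extension, capillary sizing against ROX standards. Gain- or loss-of-signal relative to DMSO.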

[9] = ATG_TCF_b_cat_CIS: Attagene CIS-FACTORIAL HepG2 Assay for human T-Cell-Factor with beta-catenin (TCF/b-cat) (AID 2282965); settings: HepG2 TCF/beta-catenin cis-reporter transcription, actives raise or lower the signal
Method in brief: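 HepG2, transient MRTU transfection, cis-element-driven reporters (endogenous TFs). 24 h compound exposure. Readout: reporter mRNA by RT-PCR + 6-FAM primer extension, HpaI digest, capillary electrophoresis. Gain/loss fit vs DMSO baseline.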

[10] = biological target: Signal transducer and activator of transcription 3 (Homo sapiens) (UniProt P40763); assay: ATG_STAT3_CIS: Attagene CIS-FACTORIAL HepG2 Assay for human Signal Transducer and Activator of Transcription 3 (STAT3) (AID 2282963); settings: HepG2, Attagene cis-factorial STAT3 reporter transcription; actives raise or lower the signal
Method in brief: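 HepG2 cells transiently transfected with multiple cis-element-driven reporter units report endogenous transcription factor activity. After 24 h compound exposure, reporter mRNA is measured by RT-PCR, 6-FAM labelling, HpaI digestion and capillary electrophoresis. Fitted bidirectionally versus DMSO.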

Measured: AC50

Chain of Signal transducer and activator of transcription 3 (Homo sapiens) (P40763 whole entry, looked up): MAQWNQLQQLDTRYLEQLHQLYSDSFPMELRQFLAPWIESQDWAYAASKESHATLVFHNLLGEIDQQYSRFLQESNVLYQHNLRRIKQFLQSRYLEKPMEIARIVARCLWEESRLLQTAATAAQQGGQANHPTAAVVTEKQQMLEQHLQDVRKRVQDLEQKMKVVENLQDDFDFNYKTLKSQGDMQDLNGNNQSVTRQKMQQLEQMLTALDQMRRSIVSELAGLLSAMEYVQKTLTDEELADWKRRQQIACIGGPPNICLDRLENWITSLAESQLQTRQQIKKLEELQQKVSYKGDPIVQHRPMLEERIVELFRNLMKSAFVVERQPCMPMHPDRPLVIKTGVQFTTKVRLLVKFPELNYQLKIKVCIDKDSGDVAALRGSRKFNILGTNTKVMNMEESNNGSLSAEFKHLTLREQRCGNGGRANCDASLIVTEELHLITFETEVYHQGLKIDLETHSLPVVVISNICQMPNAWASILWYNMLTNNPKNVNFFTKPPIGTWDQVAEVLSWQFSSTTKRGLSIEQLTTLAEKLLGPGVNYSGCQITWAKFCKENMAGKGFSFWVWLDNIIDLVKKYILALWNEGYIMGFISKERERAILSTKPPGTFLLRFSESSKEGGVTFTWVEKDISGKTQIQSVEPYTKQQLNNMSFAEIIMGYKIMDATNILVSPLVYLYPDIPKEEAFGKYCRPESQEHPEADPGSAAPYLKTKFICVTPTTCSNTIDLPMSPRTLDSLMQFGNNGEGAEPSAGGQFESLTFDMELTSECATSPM
Chain of Transcription factor Sp1 (Homo sapiens) (P08047 whole entry, looked up): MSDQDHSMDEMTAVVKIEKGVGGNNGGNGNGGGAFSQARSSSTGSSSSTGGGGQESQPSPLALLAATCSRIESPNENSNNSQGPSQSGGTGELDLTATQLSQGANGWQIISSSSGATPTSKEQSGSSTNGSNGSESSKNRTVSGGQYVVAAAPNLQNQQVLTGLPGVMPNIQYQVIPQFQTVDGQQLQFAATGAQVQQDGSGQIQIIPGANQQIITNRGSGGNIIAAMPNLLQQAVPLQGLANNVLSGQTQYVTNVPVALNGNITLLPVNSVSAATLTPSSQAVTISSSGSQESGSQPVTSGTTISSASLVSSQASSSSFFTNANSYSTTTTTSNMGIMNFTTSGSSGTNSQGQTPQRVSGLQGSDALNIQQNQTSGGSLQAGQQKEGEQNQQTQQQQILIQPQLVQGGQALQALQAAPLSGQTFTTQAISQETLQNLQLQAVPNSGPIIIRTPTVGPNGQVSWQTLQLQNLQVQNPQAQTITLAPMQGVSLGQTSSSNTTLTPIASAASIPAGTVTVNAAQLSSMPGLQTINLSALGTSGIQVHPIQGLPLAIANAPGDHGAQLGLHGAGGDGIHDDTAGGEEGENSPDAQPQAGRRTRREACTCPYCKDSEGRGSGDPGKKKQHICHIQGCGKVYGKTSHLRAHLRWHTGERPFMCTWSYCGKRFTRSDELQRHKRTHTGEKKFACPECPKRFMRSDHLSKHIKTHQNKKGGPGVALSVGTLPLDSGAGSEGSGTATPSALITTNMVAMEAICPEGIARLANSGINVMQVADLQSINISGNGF

C=CCOC(F)(C(F)(F)F)C(F)(F)F
inactive: [1] | [2] | [3] | [4] | [5] | [6] | [7] | [8]

CCOC(=O)Cc1ccccc1
inactive: [1] | [2] | [3] | [4] | [5] | [6] | [7] | [8]

CCOP(=S)(OCC)SCS(=O)(=O)C(C)(C)C
inactive: [1] | [2] | [3] | [4] | [5] | [6] | [9] | [7] | [8]

CCCCCCCCCCBr
inactive: [1] | [3] | [4] | [5] | [10] | [6] | [9] | [7] | [8]

C#CCO
inactive: [1] | [2] | [3] | [5] | [6] | [9] | [7] | [8]

N#Cc1ccncc1
inactive: [1] | [3] | [4] | [5] | [10] | [6] | [9] | [7] | [8]

C[C@@H]1O[C@@H](O[C@H]2C[C@@H](O)[C@]3(CO)[C@H]4[C@H](O)C[C@]5(C)[C@@H](C6=CC(=O)OC6)CC[C@]5(O)[C@@H]4CC[C@]3(O)C2)[C@H](O)[C@H](O)[C@H]1O
inactive: [1] | [3] | [10] | [6] | [8]
active: [4] 0.0716 µM | [5] 0.0716 µM | [9] 2.31 µM | [7] 0.165 µM

C=CCOC(N)=O
inactive: [1] | [2] | [3] | [5] | [10] | [6] | [9] | [7] | [8]

N#Cc1ccc(Cl)cc1
inactive: [1] | [2] | [3] | [5] | [6] | [9] | [7] | [8]

Clc1cc(C(Cl)(Cl)Cl)cnc1Cl
inactive: [1] | [3] | [4] | [10] | [6] | [7] | [8]
active: [5] 17.5 µM | [9] 8.55 µM

C=CC(F)(C(F)(F)F)C(F)(F)C(F)(F)F (stereo unspecified)
inactive: [1] | [2] | [3] | [5] | [10] | [6] | [9] | [7] | [8]

CC(C)(C#N)N=NC(C)(C)C#N
inactive: [1] | [3] | [4] | [5] | [10] | [6] | [9] | [7] | [8]

CN(N=O)c1ccc([N+](=O)[O-])cc1
inactive: [1] | [2] | [3] | [5] | [10] | [6] | [9] | [7] | [8]

N#Cc1ccccc1N
inactive: [1] | [3] | [4] | [5] | [10] | [6] | [9] | [7] | [8]

BrCc1ccc(Br)cc1
inactive: [1] | [2] | [3] | [4] | [5] | [6] | [9] | [7] | [8]

CCCCCCCCCCCCCCC(Br)C(=O)O (stereo unspecified)
active: [1] 42.2 µM | [2] 111 µM | [6] 110 µM | [7] 129 µM | [8] 162 µM
inactive: [3] | [4] | [5]

CC(c1ccccc1)(c1ccc(O)cc1)c1ccc(O)cc1
active: [5] 13.2 µM
inactive: [1] | [3] | [10] | [6] | [7] | [8]

Nc1ccc(N)cc1
inactive: [2] | [3] | [4] | [5] | [10] | [6] | [9] | [7] | [8]
active: [9] 27.7 µM | [8] 23.8 µM

c1ccc(-c2cccc(-c3ccccc3)c2)cc1
inactive: [2] | [3] | [4] | [5] | [10] | [6] | [9] | [7]
active: [8] 56.6 µM
